The results in this text go back to PubChem BioAssay (Tox21).

Records with an inconclusive call do not appear. A number with no mark means an inactive call. The source made the active and inactive calls. The call rests on the fitted dose curve; in most records, active means well fitted activation curve with a large enough effect in the repeat runs; inconclusive means weak or mixed curves; inactive means flat fitted curve, though single readings scatter.
On the % scale 0 is the no-effect control and ±100 the full control effect.

The test can be described thus: Caspase-3/7 induction in HepG2 cells by small molecules, qHTS assay (AID 1346978). Further: nearly all actives have a fitted effect of over 15% in size. To be noted: HepG2 caspase-3/7 activation, Caspase-Glo luminescence, 17 h; series mostly up to 92.4 µM; caspase activation: at the top concentration. The text has this:
National Center for Advancing Translational Sciences [NCATS] NIH Chemical Genomics Center [NCGC] U.S. Environmental Protection Agency [EPA] National Institutes of Environmental Health Sciences [NIEHS] National Toxicology Program [NTP] Assay overview: Apoptosis is a process of programmed cell death and plays a central role in the development of multicellular organisms. It is a highly regulated process and induces cell death by activating caspases, which are the members of cysteine aspartic acid-specific protease (caspase) family. Caspases involved in apoptosis are classified by their mechanism of action as initiator caspases (caspase-2, -8, -9 and -10) and executioner caspases (caspase-3, -6, and -7). Inhibition of apoptosis results in number of cancers, autoimmune diseases, inflammatory diseases and viral infection. To identify small molecule compounds that induce apoptosis, a homogeneous, luminescent Caspase-Glo 3/7 assay was used. Wild type HepG2 cells were used to screen Tox21 libraries for identifying caspase-3/7 activity inducers.
Assay Protocol Summary: HepG2 cells were dispensed at 2,000 per well in 5uL of culture medium into white solid bottom 1536-well plates (Corning Life Sciences, Corning, NY) using a Multidrop Combi (Thermo Scientific, Waltham, MA) dispenser. The assay plates were incubated at 37 C and 5% CO2 for 5hr, and then 23nL of compounds dissolved in DMSO and positive control were transferred using a Pintool station (Wako, San Diego, CA). The assay plates were incubated at 37C and 5% CO2 for 17hr. For caspase-3/7 activity read, 4uL of Caspase-Glo 3/7 reagent (Promega Corporation, Madison, WI) was added to each well of the assay plates using Flying Reagent Dispenser (FRD, Aurora Discovery, San Diego, CA) and incubated the assay plates at room temperature for 30min. The luminescence signal was quantified using a ViewLux plate reader (Perkin Elmer, Shelton, CT).
On the technique in general: qHTS replaces the single test concentration by a dilution series.
For the molecule `C[N+](C)(C)CC(O)CC(=O)[O-]` (stereo not given), the “caspase activation” value is 1.91% [at 42.5 µM].
On to `N=c1nc(N2CCCCC2)cc(N)n1O`, for which the “caspase activation” value is 1.75% [at 42.5 µM].
For `CC1(C)CO[C@@H](CC(=O)O)CN1`, the “caspase activation” value was -0.0412% [at 42.5 µM].
As to `CCc1nccnc1CC`, the caspase activation is 0.2% [at 19 µM].
As for `N[C@H]1CN(c2c(F)cc3c(=O)c(C(=O)O)cn(C4C[C@H]4F)c3c2Cl)CC12CC2` (stereo not given in full), the “caspase activation” value was 0.304% [at 42.5 µM].
Consider `CC[N+](C)(C)c1cccc(O)c1`, for which the “caspase activation” value was 0.353% [at 42.5 µM].
With `NC(=O)c1cn(Cc2c(F)cccc2F)nn1`, the “caspase activation” value is 2.73% [at 42.5 µM].
On the same count and under the same terms, the result for `CCCCC/C=C\CCC=O` reads -0.298%; that for `CC(NC(CCc1ccccc1)C(=O)O)C(=O)N1C(=O)N(C)CC1C(=O)O` (stereo not given), -0.0819% [at 42.5 µM]; that for `C[C@H](NC(CCc1ccccc1)C(=O)O)C(=O)N1CCC[C@H]1C(=O)O` (stereo not given in full), 3.66% [at 42.5 µM].
The same measure, in the same setting: the result for `CC(=O)OCC(=O)[C@@]1(O)CCC2C3CCC4=CC(=O)CC[C@]4(C)C3[C@@H](O)C[C@@]21C` (stereo not given in full) reads -0.877% [at 42.5 µM].
On to `OC[C@]1(O)OC[C@@H](O)[C@H](O)[C@@H]1O`, for which the Potency result is “inactive”.
With `CCOC(C)(C)C`, the “caspase activation” value was 1.24%.
Same read-out and setting: the result for `CC(C)NC(=O)NC(C)C` reads 2.14%; that for `NS(=O)(=O)c1cc2c(cc1Cl)NC(C1CC3C=CC1C3)NS2(=O)=O` (stereo not given), -0.356% [at 42.5 µM].
As to `O=C(CCCN1CCN(c2ccccn2)CC1)c1ccc(F)cc1`, the “caspase activation” value was -2.08% [at 42.5 µM].
`CCN1CCC[C@H]1CNC(=O)c1cc(S(N)(=O)=O)ccc1OC`: the “caspase activation” value is -0.659% [at 42.5 µM].
The same measure, in the same setting: next, `NC(=O)c1ccc(N)cc1`: 1.02%; `Cc1cc(O)cc2c1O[C@](C)(CCC[C@H](C)CCC[C@H](C)CCCC(C)C)CC2`: -0.979% [at 42.5 µM]; `CCCCCCCCCCCCCC=O`: -1.41% [at 8.39 µM].
On to `COCCc1ccc(OCC(O)CNC(C)C)cc1` (stereo not given), for which the Potency entry is “inactive”.
In the case of `NC(=O)c1ccc([N+](=O)[O-])cc1`, the “caspase activation” value is -0.0351%.
In the case of `CCO/C([O-])=N/c1c[n+](N2CCOCC2)no1`, the “caspase activation” value is 1.5% [at 42.5 µM].
Turning to `CN1C(=O)N(C)C(O)C1O` (stereo not given), the “caspase activation” value was 0.206%.
With `Nc1ccccc1S(=O)(=O)O`, the “caspase activation” value is -1.23%.
Turning to `CCOC(=O)CC(C)=O`, the “caspase activation” value was 0.126%.
Regarding `CCCCNC(=O)NCCCC`, the “caspase activation” value was -0.917%.
`COc1ccccc1OCC(O)CN1CCN(CC(=O)Nc2c(C)cccc2C)CC1` (stereo not given): the “caspase activation” value is -0.493% [at 42.5 µM].
As to `Cc1sccc1Br`, the “caspase activation” value is 0.112% [at 42.5 µM].
On to `O=Cc1cccc([N+](=O)[O-])c1`, for which the “caspase activation” value was -0.757%.
In the case of `CCOC(=O)[C@H](CCc1ccccc1)N[C@@H](C)C(=O)N1[C@H](C(=O)O)C[C@@H]2CCC[C@@H]21`, the “caspase activation” value is 1.52% [at 42.5 µM].
Take `Brc1c(NC2=NCCN2)ccc2nccnc12`: the “caspase activation” value was 0.473% [at 42.5 µM].
On to `CO[C@]12C[C@@H](COC(=O)c3cncc(Br)c3)CN(C)[C@@H]1Cc1cn(C)c3cccc2c13`, for which the “caspase activation” value was -0.691% [at 42.5 µM].
Consider `CN1CCC(=C2c3ccccc3CC(=O)c3sccc32)CC1`, for which the “caspase activation” value was 0.574% [at 42.5 µM].
`CCO[Si](CCC1CCC2OC2C1)(OCC)OCC` (stereo not given): the “caspase activation” value is -1.93%.
Same read-out and setting: next, `COc1c(N2C[C@@H]3CCCN[C@@H]3C2)c(F)cc2c(=O)c(C(=O)O)cn(C3CC3)c12`: -1.5% [at 42.5 µM]; `Nc1cc(=O)[nH]c(N)n1`: -1.92% [at 42.5 µM].
On to `COC(=O)c1c(Cl)c(Cl)c(C(=O)OC)c(Cl)c1Cl`, for which the Potency result is “inactive”.
In the case of `CN1CC(=O)NC1=N`, the “caspase activation” value was -0.389% [at 42.5 µM].
For the molecule `NCCc1cnc[nH]1`, the “caspase activation” value is -0.0201% [at 42.5 µM].
